{"source": "PubChem BioAssay (Tox21)", "note": "Results filed as inconclusive are left out. Values without a mark were called inactive. Calls come from the whole dose curve; as a rule, active = well fitted cell-killing curve with a large enough effect in the repeat runs; inconclusive = weak or mixed curves, or effect the other way; inactive = flat fitted curve, though single readings scatter. % is set by controls: 0 for no effect and ±100 for the full control effect.", "data": [{"assay": "qHTS assay to identify small molecule antagonists of the estrogen receptor alpha (ER-alpha) signaling pathway using the BG1 cell line in the presence of 0.1 nM 17-beta-estradiol - cell viability counter screen (AID 1259241); note: nearly all actives have a fitted effect of over 40% in size", "settings": "VM7Luc4E2 (BG1) viability, CellTiter-Fluor protease, 22 h, 0.1 nM estradiol agonist added; series mostly up to 92.4 µM; activity change, negative = cytotoxicity: at the top concentration", "how_it_was_run": "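In this screen, hormone-deprived VM7Luc4E2 cells were seeded at 4,000 per well, dosed with compound and 0.1 nM estradiol final, and incubated 22 hr at 37C and 5% CO2; fluorogenic live-cell protease signal reported viability.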", "values": [{"smiles": "CC(O)C(CO)C(C)O", "note": "(configuration not stated)", "activity change, negative = cytotoxicity": "-0.1%"}, {"smiles": "Cc1cc(O)c(Cl)cc1C", "activity change, negative = cytotoxicity": "0.731%"}, {"smiles": "CCCCC(CC)COC(=O)CC#N", "note": "(configuration not stated)", "activity change, negative = cytotoxicity": "-0.195%"}, {"smiles": "CCCCCCCCCCCBr", "activity change, negative = cytotoxicity": "7.23% [at 42.5 µM]"}, {"smiles": "C=CCN(CC=C)CC=C", "activity change, negative = cytotoxicity": "-0.149%"}, {"smiles": "CC[N+](C)(CC)CC", "activity change, negative = cytotoxicity": "4.2%"}, {"smiles": "CCCCC(O)/C=C(C)/C=C/C=C/C(=O)N1CCCC1=O", "note": "(configuration not stated)", "activity change, negative = cytotoxicity": "-1.22% [at 42.5 µM]"}, {"smiles": "CC12CCCC=C1C(=O)OC2=O", "note": "(configuration not stated)", "activity change, negative = cytotoxicity": "1%"}, {"smiles": "CCCc1ccc(O)c(OC)c1", "activity change, negative = cytotoxicity": "-0.594%"}, {"smiles": "COc1cc(OC)cc(OC)c1", "activity change, negative = cytotoxicity": "14.5% [at 42.5 µM]"}, {"smiles": "CCCCCCC(=O)c1ccccc1", "activity change, negative = cytotoxicity": "-8.62%"}, {"smiles": "CC(=O)SC[C@@H](C)C(=O)N1CCC[C@H]1C(=O)N[C@@H](Cc1ccccc1)C(=O)O", "activity change, negative = cytotoxicity": "3.32% [at 42.5 µM]"}, {"smiles": "CCCCCCCCS(=O)(=O)O", "activity change, negative = cytotoxicity": "13.4%"}, {"smiles": "O=C(c1ccccc1)c1cccc(O)c1", "activity change, negative = cytotoxicity": "2.58%"}, {"smiles": "Nc1nc(Cl)cc(Cl)n1", "activity change, negative = cytotoxicity": "0.168%"}, {"smiles": "O=C(O)Cc1c(Cl)ccc(Cl)c1Cl", "activity change, negative = cytotoxicity": "-1.4%"}, {"smiles": "CCCCCC(=O)CC", "activity change, negative = cytotoxicity": "-1.26%"}, {"smiles": "CC(C)(Sc1cc(C(C)(C)C)c(O)c(C(C)(C)C)c1)Sc1cc(C(C)(C)C)c(O)c(C(C)(C)C)c1", "activity change, negative = cytotoxicity": "4.59% [at 42.5 µM]"}, {"smiles": "COc1cc(S(N)(=O)=O)cc(C(=O)O)c1OC", "activity change, negative = cytotoxicity": "6.97% [at 42.5 µM]"}, {"smiles": "C=CCCCCCCCCCCCCCC", "activity change, negative = cytotoxicity": "0.733% [at 19 µM]"}, {"smiles": "CN(C)CCC[C@@]1(c2ccc(F)cc2)OCc2cc(C#N)ccc21", "activity change, negative = cytotoxicity": "-3.4% [at 42.5 µM]"}, {"smiles": "O=c1c(O)c(O)c1=O", "activity change, negative = cytotoxicity": "9.31%"}, {"smiles": "NNC(=O)CCCCC(=O)NN", "activity change, negative = cytotoxicity": "1.68%"}, {"smiles": "Cc1ccc(O)c(C(=O)c2ccccc2)c1", "activity change, negative = cytotoxicity": "5.56%"}]}, {"assay": "qHTS assay to identify small molecule antagonists of the androgen receptor (AR) signaling pathway using the MDA cell line in the presence of 0.5 nM R1881 - cell viability counter screen (AID 1259242); note: nearly all actives have a fitted effect of over 45% in size", "settings": "MDA-kb2 viability, CellTiter-Fluor protease fluorescence, 16 h; series mostly up to 92.4 µM; viability change, negative = cytotoxic: at the top concentration", "how_it_was_run": "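Concentration-response screen of compounds for toxicity in MDA-kb2 reporter cells: 16 hr at 37C with 0.5 nM R1881, endpoint live-cell protease fluorescence measured in the reporter wells.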", "values": [{"smiles": "CC(O)C(CO)C(C)O", "note": "(configuration not stated)", "viability change, negative = cytotoxic": "-2.74%"}, {"smiles": "Cc1cc(O)c(Cl)cc1C", "viability change, negative = cytotoxic": "1.88%"}, {"smiles": "CCCCCCCCCCCCCCCCN(C)C", "viability change, negative = cytotoxic": "0.99% [at 8.39 µM]"}, {"smiles": "Cc1ccc2ccccc2n1", "viability change, negative = cytotoxic": "-0.381%"}, {"smiles": "CCCCC(CC)COC(=O)CC#N", "note": "(configuration not stated)", "viability change, negative = cytotoxic": "3.74%"}, {"smiles": "CCCCCCCCCCCBr", "viability change, negative = cytotoxic": "5.23% [at 42.5 µM]"}, {"smiles": "COC(=O)C(c1ccccc1Cl)N1CCc2sccc2C1", "note": "(configuration not stated)", "viability change, negative = cytotoxic": "2.52% [at 42.5 µM]"}, {"smiles": "CCO/C=C1\\N=C(c2ccccc2)OC1=O", "viability change, negative = cytotoxic": "0.253%"}, {"smiles": "C=CCN(CC=C)CC=C", "viability change, negative = cytotoxic": "-0.42%"}, {"smiles": "CC[N+](C)(CC)CC", "viability change, negative = cytotoxic": "3.52%"}, {"smiles": "C/C(Cl)=C/CCl", "viability change, negative = cytotoxic": "0.715%"}, {"smiles": "C=CC(C)(CCC=C(C)C)OC(=O)C(C)C", "note": "(configuration not stated)", "viability change, negative = cytotoxic": "0.494%"}, {"smiles": "CCCCC(O)/C=C(C)/C=C/C=C/C(=O)N1CCCC1=O", "note": "(configuration not stated)", "viability change, negative = cytotoxic": "1.29% [at 42.5 µM]"}, {"smiles": "CCOCCOCCOC(C)=O", "viability change, negative = cytotoxic": "-0.452%"}, {"smiles": "CC12CCCC=C1C(=O)OC2=O", "note": "(configuration not stated)", "viability change, negative = cytotoxic": "0.0971%"}, {"smiles": "CCCc1ccc(O)c(OC)c1", "viability change, negative = cytotoxic": "0.91%"}, {"smiles": "COc1cc(OC)cc(OC)c1", "viability change, negative = cytotoxic": "-2.1% [at 42.5 µM]"}, {"smiles": "CCCCCCC(=O)c1ccccc1", "viability change, negative = cytotoxic": "-1.31%"}, {"smiles": "CC(=O)SC[C@@H](C)C(=O)N1CCC[C@H]1C(=O)N[C@@H](Cc1ccccc1)C(=O)O", "viability change, negative = cytotoxic": "2.78% [at 42.5 µM]"}, {"smiles": "CN(C)CCc1c[nH]c2ccc(C[C@H]3COC(=O)N3)cc12", "viability change, negative = cytotoxic": "9.16% [at 42.5 µM]"}, {"smiles": "CCCCCCCCS(=O)(=O)O", "viability change, negative = cytotoxic": "3.42%"}, {"smiles": "CC(C)(C)C(=O)NCCCC(=O)O", "viability change, negative = cytotoxic": "-1.89% [at 42.5 µM]"}, {"smiles": "CC(C)(C)NCC(O)COc1cccc2c1CCC(=O)N2", "note": "(configuration not stated)", "viability change, negative = cytotoxic": "9.37% [at 42.5 µM]"}, {"smiles": "O=C(c1ccccc1)c1cccc(O)c1", "viability change, negative = cytotoxic": "0.894%"}, {"smiles": "CCNC(=O)C(C)OC(=O)Nc1ccccc1", "note": "(configuration not stated)", "viability change, negative = cytotoxic": "-1.22%"}, {"smiles": "Cc1ccccc1OCC(=O)O", "viability change, negative = cytotoxic": "3.89%"}, {"smiles": "Nc1nc(Cl)cc(Cl)n1", "viability change, negative = cytotoxic": "1.43%"}, {"smiles": "O=C(O)Cc1c(Cl)ccc(Cl)c1Cl", "viability change, negative = cytotoxic": "0.918%"}, {"smiles": "CCCCCC(=O)CC", "viability change, negative = cytotoxic": "-0.221%"}, {"smiles": "CC(C)(Sc1cc(C(C)(C)C)c(O)c(C(C)(C)C)c1)Sc1cc(C(C)(C)C)c(O)c(C(C)(C)C)c1", "viability change, negative = cytotoxic": "-1.39% [at 42.5 µM]"}, {"smiles": "COc1cc(S(N)(=O)=O)cc(C(=O)O)c1OC", "viability change, negative = cytotoxic": "5.66% [at 42.5 µM]"}, {"smiles": "C=CCCCCCCCCCCCCCC", "viability change, negative = cytotoxic": "1.94% [at 19 µM]"}, {"smiles": "CC(C)(C)c1ccc(C(=O)CCCCl)cc1", "viability change, negative = cytotoxic": "4.75% [at 42.5 µM]"}, {"smiles": "CN(C)CCC[C@@]1(c2ccc(F)cc2)OCc2cc(C#N)ccc21", "viability change, negative = cytotoxic": "-2.01% [at 42.5 µM]"}, {"smiles": "O=c1c(O)c(O)c1=O", "viability change, negative = cytotoxic": "2.88%"}, {"smiles": "NNC(=O)CCCCC(=O)NN", "viability change, negative = cytotoxic": "0.707%"}, {"smiles": "Cc1ccc(O)c(C(=O)c2ccccc2)c1", "viability change, negative = cytotoxic": "-0.111%"}, {"smiles": "CCCCCCC(O)CO", "note": "(configuration not stated)", "viability change, negative = cytotoxic": "4.44%"}]}]}
